# From PubChem BioAssay (EPA / NIEHS)
# Inconclusive results are not listed. Calls of active or inactive are those of the source. The calls were made as follows, unless noted: active = hit-call score of the fitted dose curve at least 0.9, where 1 is the maximum; inactive = score below 0.9.
# What was measured:
# [1] = CCTE_Simmons_MITO_basal_resp_rate: CCTE's HepG2 Seahorse XF Respirometric Screening Assay at Basal Respiratory State, Simmons Lab (AID 2284001); settings: actives raise or lower the signal
# How it was run: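 HepG2 respirometry; 7-pt titration 125 nM–100 uM final; kinetic OCR at 6 min intervals for 72 min; n=3 biological, technical singles; DMSO baseline, gain or loss fit; fenpyroximate (decrease) and 2,4-DNP (increase) controls.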
# [2] = CCTE_Simmons_MITO_max_resp_rate: CCTE's HepG2 Seahorse XF Respirometric Screening Assay at Maximal Respiratory State [uncoupled], Simmons Lab (AID 2284002); settings: actives raise or lower the signal
# How it was run: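 HepG2 oxygen consumption was read on a Seahorse XF96 after FCCP uncoupler injection, following test compound injection; 7 concentrations, 125 nM–100 uM final, three biological replicates. Bidirectional fitting against DMSO vehicle baseline.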
# [3] = CCTE_Simmons_MITO_inhib_resp_rate: CCTE's HepG2 Seahorse XF Respirometric Screening Assay at Inhibited Respiratory State [full ETC block], Simmons Lab (AID 2284006); settings: actives raise or lower the signal
# How it was run: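 Compound injected onto HepG2 cells (125 nM–100 uM final, 7 points); FCCP then rotenone/antimycin A added. Oxygen consumption read every 6 min (3 min mix, 3 min measure) for 72 min. Inhibited-state OCR fitted against DMSO.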
# [4] = CCTE_Harrill_HTTr_Viability_MCF7: CCTE's 6-hour Cell Viability Assessment for the High-Throughput Transcriptomics (HTTr) Platform, in MCF-7 cells cultured in DMEM + 10% fetal bovine serum, Harrill Lab (AID 2284010)
# How it was run: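 Cells were dosed with chemicals in an eight-point dilution series, imaged 6 hours later for propidium iodide uptake, and the endpoint was analyzed by bidirectional fitting against DMSO as negative control.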
# [5] = CCTE_Harrill_HTTr_Apoptosis_MCF7: CCTE's 6-hour Apoptosis Assessment for the High-Throughput Transcriptomics (HTTr) Platform, in MCF-7 cells cultured in DMEM + 10% fetal bovine serum, Harrill Lab (AID 2284011)
# How it was run: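 MCF-7 cells in DMEM + 10% fetal bovine serum were exposed to chemicals for 6 hours over an eight-point dilution series. Caspase-3/7 activation was imaged by high content imaging with CellEvent Caspase 3/7 Green; bidirectional fitting used DMSO as baseline.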
# [6] = CCTE_Harrill_HTTr_CellCount_MCF7: CCTE's Cell Proliferation Assessment for the High-Throughput Transcriptomics (HTTr) Platform, Harrill Lab (AID 2284012; active = hit-call score of the fitted dose curve at least 0.9, where 1 is the maximum;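 also: count of Hoechst-stained nuclei per well by high-content imaging in MCF-7 cells; cells exposed to compound for six hours; intended direction is loss of nuclei count meaning fewer cells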)
# How it was run: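 Chemicals in eight-point dilution series are added to MCF-7 cells for six hours, nuclei are stained with Hoechst and imaged, and per-well nuclei counts are fitted in both directions relative to DMSO controls.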
# [7] = CCTE_Shafer_MEA_acute_spike_number: CCTE's Neural Acute Assay for Total Number of Spikes, Shafer Lab (AID 2284008);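 as to AC50: curve fitted for decrease in spike count so AC50 reflects inhibitors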
# How it was run: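 Primary rat cortical neurons on 16-electrode MEA wells; on DIV 13 or 15, 40-min baseline then 40-min recording with compound (0.03-40 uM) at 37 C. Spikes detected at 8x rms noise; percent change versus baseline, DMSO as negative control.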
# [8] = CCTE_Shafer_MEA_acute_firing_rate_mean: CCTE's Neural Acute Assay for Mean Firing Rate, Shafer Lab (AID 2284009);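 also: analyzed for loss of signal so actives lower firing rate relative to DMSO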
# How it was run: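 Percent change in well-mean firing rate was derived from extracellular spikes detected at 8x rms noise (300-5000 Hz band-pass) before and after a 40-min compound exposure. Cultures were primary rat cortical neurons, tested at 0.03-40 uM.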
# [9] = CCTE_Shafer_MEA_acute_burst_number: CCTE's Neural Acute Assay for Single-Electrode Bursts, Shafer Lab (AID 2284013)
# How it was run: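 Spontaneous network activity of primary rat cortical neurons was recorded extracellularly on microelectrode arrays at 37 C, with 40-min periods before and during exposure to 0.03-40 uM compound on DIV 13 or 15.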
# [10] = CCTE_Shafer_MEA_acute_burst_duration_mean: CCTE's Neural Acute Assay for Mean Burst Duration, Shafer Lab (AID 2284014);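 also: hits are decreases in mean burst duration relative to DMSO controls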
# How it was run: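 Read-out is the per-well percent change in mean burst duration (first to last spike within a single-electrode burst) between 40-min recordings before and after compound. Cultures were primary rat cortical neurons on MEAs, dosed at 0.03-40 uM on DIV 13 or 15.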
# [11] = CCTE_Shafer_MEA_acute_per_burst_spike_number_mean: CCTE's Neural Acute Assay for Average Number of Spikes Per Burst, Shafer Lab (AID 2284015);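 also: hits are decreases in mean spikes per burst versus baseline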
# How it was run: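 Rat primary cortical neurons on 48-well MEAs (DIV 13 or 15) were treated with 0.03-40 uM compound at 37 C. Mean spikes per burst over 40 min were recorded before and after exposure and expressed as percent change from baseline, relative to DMSO.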
# [12] = CCTE_Shafer_MEA_acute_interburst_interval_mean: CCTE's Neural Acute Assay for Mean Interburst Interval, Shafer Lab (AID 2284016);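 also: percent change of mean interburst interval versus each well's own pre-dose baseline; curves fitted for decrease in interburst interval relative to DMSO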
# How it was run: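 Rat primary cortical neurons on 48-well MEAs at DIV 13 or 15 were exposed acutely to 0.03-40 uM. Spikes detected at 8x rms noise, 37 C. Mean interburst interval from 40 min recordings expressed as percent change from 40 min pre-treatment baseline.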
# [13] = CCTE_Shafer_MEA_acute_burst_percentage_mean: CCTE's Neural Acute Assay for Percentage of Spikes in a Burst, Shafer Lab (AID 2284017);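 as to AC50: curve fitted for loss of signal so potency reflects decreased burst percentage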
# How it was run: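 Primary rat cortical neurons on 48-well MEA plates, treated on DIV 13 or 15 at 0.03-40 uM. Spikes detected at 8x rms noise at 37C; percent change from 40-min baseline to 40-min post-dose recording, fitted versus DMSO.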
# [14] = CCTE_Simmons_MITO_viability: CellTiter-Glo Viability Assessment for CCTE's HepG2 Seahorse XF Respirometric Screening Assay [post-hoc], Simmons Lab (AID 2284007; active = hit-call score of the fitted dose curve at least 0.9, where 1 is the maximum)
# How it was run: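 After the Seahorse oxygen-consumption sequence (basal, FCCP, rotenone/antimycin A; 72 min total), HepG2 viability was scored as ATP content by bioluminescence. Chemicals ran at seven concentrations up to 100 uM final for 90 min.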
smiles,measurement,setting,value
CCCCCCCCCCCO,AC50,[1],80.1 µM (active)
same,outcome,[2],inactive
same,outcome,[3],inactive
same,outcome,[4],inactive
same,outcome,[5],inactive
same,outcome,[6],inactive
O=CCCCC=O,outcome,[4],inactive
same,outcome,[5],inactive
same,outcome,[6],inactive
CCCCCCCCCCCCO,outcome,[7],inactive
same,outcome,[8],inactive
same,outcome,[4],inactive
same,outcome,[5],inactive
same,outcome,[9],inactive
same,outcome,[10],inactive
same,AC50,[11],20 µM (active)
same,outcome,[12],inactive
same,AC50,[13],25.5 µM (active)
CN(C)C(=O)C1(N2CCCCC2)CCN(CC[C@@]2(c3ccc(Cl)c(Cl)c3)CN(C(=O)c3ccccc3)CCO2)CC1,outcome,[1],inactive
same,outcome,[2],inactive
same,outcome,[3],inactive
same,AC50,[7],3.26 µM (active)
same,AC50,[8],3.28 µM (active)
same,outcome,[4],inactive
same,outcome,[5],inactive
same,outcome,[6],inactive
same,AC50,[9],2.11 µM (active)
same,AC50,[10],1.81 µM (active)
same,AC50,[11],2.5 µM (active)
same,outcome,[12],inactive
same,AC50,[13],19.4 µM (active)
CO[C@H]1/C=C/O[C@@]2(C)Oc3c(C)c(O)c4c(O)c(c(/C=N/N5CCN(C)CC5)c(O)c4c3C2=O)NC(=O)/C(C)=C\C=C\[C@H](C)[C@H](O)[C@@H](C)[C@@H](O)[C@@H](C)[C@H](OC(C)=O)[C@@H]1C,outcome,[7],inactive
same,outcome,[8],inactive
same,outcome,[4],inactive
same,outcome,[5],inactive
same,outcome,[9],inactive
same,outcome,[10],inactive
same,AC50,[11],12.5 µM (active)
same,outcome,[12],inactive
same,outcome,[13],inactive
O=c1[nH]sc2ccccc12,AC50,[7],0.0259 µM (active)
same,AC50,[8],0.0286 µM (active)
same,outcome,[4],inactive
same,outcome,[5],inactive
same,outcome,[6],inactive
same,outcome,[9],inactive
same,outcome,[10],inactive
same,outcome,[11],inactive
same,AC50,[12],34.3 µM (active)
same,AC50,[13],20 µM (active)
Oc1ccccc1,outcome,[4],inactive
same,outcome,[5],inactive
same,outcome,[6],inactive
Cc1cccc2ccccc12,outcome,[4],inactive
same,outcome,[5],inactive
same,outcome,[6],inactive
O=C1O[C@H]([C@@H](O)CO)C(O)=C1O,outcome,[7],inactive
same,outcome,[8],inactive
same,outcome,[4],inactive
same,outcome,[5],inactive
same,outcome,[6],inactive
same,outcome,[9],inactive
same,outcome,[10],inactive
same,outcome,[11],inactive
same,outcome,[12],inactive
same,outcome,[13],inactive
O=c1ccc2ccccc2o1,outcome,[4],inactive
same,outcome,[5],inactive
same,outcome,[6],inactive
CCCCCCCCOc1ccc(C(=O)c2ccccc2)c(O)c1,outcome,[4],inactive
same,outcome,[5],inactive
Clc1cc(Cl)c2c(c1)N=C1CCCCCN1C2,outcome,[4],inactive
same,outcome,[5],inactive
same,outcome,[6],inactive
O=C(O)Cc1cc(I)c(Oc2ccc(O)c(I)c2)c(I)c1,AC50,[1],27 µM (active)
same,AC50,[2],50 µM (active)
same,outcome,[3],inactive
same,outcome,[14],inactive
same,outcome,[4],inactive
same,outcome,[5],inactive
same,outcome,[6],inactive
Cc1cn([C@H]2C[C@H](N=[N+]=[N-])[C@@H](CO)O2)c(=O)[nH]c1=O,outcome,[7],inactive
same,outcome,[8],inactive
same,outcome,[4],inactive
same,outcome,[5],inactive
same,outcome,[6],inactive
same,outcome,[9],inactive
same,outcome,[10],inactive
same,outcome,[11],inactive
same,outcome,[12],inactive
same,outcome,[13],inactive
CC1=CC(=O)/C(=C(/C)O)C(=O)O1,outcome,[7],inactive
same,outcome,[8],inactive
same,outcome,[9],inactive
same,outcome,[10],inactive
same,outcome,[11],inactive
same,outcome,[12],inactive
same,outcome,[13],inactive
CCN(Cc1cccc(S(=O)(=O)O)c1)c1ccc(C(=C2C=CC(=[N+](CC)Cc3cccc(S(=O)(=O)O)c3)C=C2)c2ccccc2S(=O)(=O)[O-])cc1,outcome,[7],inactive
same,outcome,[8],inactive
same,outcome,[4],inactive
same,outcome,[5],inactive
same,outcome,[6],inactive
same,outcome,[9],inactive
same,outcome,[10],inactive
same,outcome,[11],inactive
same,outcome,[12],inactive
same,outcome,[13],inactive
Clc1ccccc1C(c1ccccc1)(c1ccccc1)n1ccnc1,AC50,[7],5.01 µM (active)
same,AC50,[8],5.03 µM (active)
same,outcome,[4],inactive
same,outcome,[5],inactive
same,AC50,[9],3.26 µM (active)
same,outcome,[10],inactive
same,AC50,[11],5.84 µM (active)
same,outcome,[12],inactive
same,AC50,[13],7.02 µM (active)
CN1C(=O)CC[C@H]1c1cccnc1,outcome,[7],inactive
same,outcome,[8],inactive
same,outcome,[4],inactive
same,outcome,[5],inactive
same,outcome,[9],inactive
same,outcome,[10],inactive
same,outcome,[11],inactive
same,outcome,[12],inactive
same,outcome,[13],inactive
CCCCCCCC[Si](OCC)(OCC)OCC,outcome,[4],inactive
same,outcome,[5],inactive
same,outcome,[6],inactive
c1ccc2n[nH]nc2c1,outcome,[7],inactive
same,outcome,[8],inactive
same,outcome,[9],inactive
same,outcome,[10],inactive
same,outcome,[11],inactive
same,outcome,[12],inactive
same,outcome,[13],inactive
Cc1ncc(CO)c(CO)c1O,outcome,[4],inactive
same,outcome,[5],inactive
same,outcome,[6],inactive
O=C1CCC(C2CCCCC2)CC1,outcome,[1],inactive
same,outcome,[2],inactive
same,outcome,[3],inactive
same,outcome,[14],inactive
same,outcome,[4],inactive
same,outcome,[5],inactive
same,outcome,[6],inactive
CC[C@H](NC(=O)c1cc(F)ccc1NS(=O)(=O)c1cccc2cccnc12)c1ccccc1,outcome,[4],inactive
same,outcome,[5],inactive
